The values below come from publication PMC5795388.

Holding throughout (assay): cross-link between two proteins; cross-linking mass spectrometry
The target in test [1] is Dihydrolipoyllysine-residue succinyltransferase component of 2-oxoglutarate dehydrogenase complex, mitochondrial (UniProt Q9D2G2).
Test [2] has as its target Cytochrome b-c1 complex subunit 8 (UniProt Q9CQ69).
For test [3], the target named is NADH dehydrogenase [ubiquinone] 1 beta subcomplex subunit 10 (UniProt Q9DCS9).
Test [4] concerns the target Cytochrome b-c1 complex subunit 2, mitochondrial (UniProt Q9DB77).
For test [5], the target named is ATP synthase peripheral stalk subunit F6, mitochondrial (UniProt P97450).
Chain of ATP synthase peripheral stalk subunit F6, mitochondrial (P97450 whole entry): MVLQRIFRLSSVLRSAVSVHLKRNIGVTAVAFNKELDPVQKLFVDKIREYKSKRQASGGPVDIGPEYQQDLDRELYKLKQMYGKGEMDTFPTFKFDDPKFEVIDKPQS
The target in test [6] is ATP synthase peripheral stalk subunit d, mitochondrial (UniProt Q9DCX2).
Chain of ATP synthase peripheral stalk subunit d, mitochondrial (Q9DCX2 whole entry): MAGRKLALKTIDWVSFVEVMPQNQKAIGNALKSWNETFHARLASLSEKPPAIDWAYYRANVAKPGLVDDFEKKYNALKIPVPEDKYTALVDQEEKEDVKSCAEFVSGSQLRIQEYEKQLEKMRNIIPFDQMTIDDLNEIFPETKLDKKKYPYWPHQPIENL
For test [7], the target named is Cytochrome b-c1 complex subunit 1, mitochondrial (UniProt Q9CZ13).
Chain of Cytochrome b-c1 complex subunit 1, mitochondrial (Q9CZ13 whole entry, one chain of several): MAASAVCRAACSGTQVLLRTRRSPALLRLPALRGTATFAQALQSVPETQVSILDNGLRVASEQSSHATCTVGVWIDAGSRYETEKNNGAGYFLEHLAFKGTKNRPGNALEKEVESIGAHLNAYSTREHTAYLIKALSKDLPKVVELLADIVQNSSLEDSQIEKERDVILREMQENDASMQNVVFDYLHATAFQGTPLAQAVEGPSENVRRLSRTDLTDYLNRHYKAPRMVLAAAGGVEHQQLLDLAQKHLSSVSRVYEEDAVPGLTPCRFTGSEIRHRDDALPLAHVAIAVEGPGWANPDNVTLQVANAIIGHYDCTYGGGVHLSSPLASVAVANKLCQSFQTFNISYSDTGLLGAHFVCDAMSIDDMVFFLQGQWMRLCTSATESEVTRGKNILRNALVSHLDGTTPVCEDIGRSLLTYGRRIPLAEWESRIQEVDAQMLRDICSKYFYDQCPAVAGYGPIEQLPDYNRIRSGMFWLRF
In test [8] the target is NADH dehydrogenase [ubiquinone] 1 beta subcomplex subunit 8, mitochondrial (UniProt Q9D6J5).
Chain of NADH dehydrogenase [ubiquinone] 1 beta subcomplex subunit 8, mitochondrial (Q9D6J5 whole entry, one chain of several): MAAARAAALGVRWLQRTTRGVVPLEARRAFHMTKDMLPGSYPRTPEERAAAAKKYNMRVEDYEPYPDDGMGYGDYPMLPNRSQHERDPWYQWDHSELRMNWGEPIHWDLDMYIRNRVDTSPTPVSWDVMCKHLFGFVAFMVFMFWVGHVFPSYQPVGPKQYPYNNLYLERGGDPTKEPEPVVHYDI
Test [9] concerns the target Succinate dehydrogenase [ubiquinone] iron-sulfur subunit, mitochondrial (UniProt Q9CQA3).
Test [10] concerns the target Double-stranded RNA-binding protein Staufen homolog 1 (UniProt Q9Z108).
Test [11] addresses Mitochondrial import inner membrane translocase subunit Tim9 (UniProt Q9WV98).
The target in test [12] is Heat shock protein 75 kDa, mitochondrial (UniProt Q9CQN1).
Test [13] has as its target 2-oxoglutarate dehydrogenase complex component E1 (UniProt Q60597).
The target in test [14] is NADH-ubiquinone oxidoreductase 75 kDa subunit, mitochondrial (UniProt Q91VD9).
Chain of NADH-ubiquinone oxidoreductase 75 kDa subunit, mitochondrial (Q91VD9 whole entry): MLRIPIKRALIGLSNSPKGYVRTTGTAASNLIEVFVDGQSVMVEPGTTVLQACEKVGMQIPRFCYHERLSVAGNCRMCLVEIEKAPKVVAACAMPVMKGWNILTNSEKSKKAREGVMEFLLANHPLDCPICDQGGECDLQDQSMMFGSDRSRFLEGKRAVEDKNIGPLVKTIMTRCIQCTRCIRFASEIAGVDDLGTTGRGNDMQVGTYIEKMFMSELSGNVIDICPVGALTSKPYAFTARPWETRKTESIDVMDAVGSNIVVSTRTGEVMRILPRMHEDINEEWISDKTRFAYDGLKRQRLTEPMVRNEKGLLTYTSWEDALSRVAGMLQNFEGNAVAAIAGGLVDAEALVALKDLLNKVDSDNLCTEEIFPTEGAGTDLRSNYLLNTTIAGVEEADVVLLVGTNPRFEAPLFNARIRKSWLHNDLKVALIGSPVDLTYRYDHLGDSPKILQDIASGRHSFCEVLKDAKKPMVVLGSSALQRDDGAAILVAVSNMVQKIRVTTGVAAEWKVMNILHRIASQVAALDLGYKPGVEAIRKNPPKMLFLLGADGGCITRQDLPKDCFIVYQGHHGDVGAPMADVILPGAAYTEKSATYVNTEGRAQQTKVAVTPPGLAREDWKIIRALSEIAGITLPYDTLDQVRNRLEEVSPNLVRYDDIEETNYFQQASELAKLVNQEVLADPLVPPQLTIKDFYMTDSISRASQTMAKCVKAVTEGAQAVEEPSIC
In test [15] the target is Apoptosis-inducing factor 1, mitochondrial (UniProt Q9Z0X1).
Chain of Apoptosis-inducing factor 1, mitochondrial (Q9Z0X1 whole entry): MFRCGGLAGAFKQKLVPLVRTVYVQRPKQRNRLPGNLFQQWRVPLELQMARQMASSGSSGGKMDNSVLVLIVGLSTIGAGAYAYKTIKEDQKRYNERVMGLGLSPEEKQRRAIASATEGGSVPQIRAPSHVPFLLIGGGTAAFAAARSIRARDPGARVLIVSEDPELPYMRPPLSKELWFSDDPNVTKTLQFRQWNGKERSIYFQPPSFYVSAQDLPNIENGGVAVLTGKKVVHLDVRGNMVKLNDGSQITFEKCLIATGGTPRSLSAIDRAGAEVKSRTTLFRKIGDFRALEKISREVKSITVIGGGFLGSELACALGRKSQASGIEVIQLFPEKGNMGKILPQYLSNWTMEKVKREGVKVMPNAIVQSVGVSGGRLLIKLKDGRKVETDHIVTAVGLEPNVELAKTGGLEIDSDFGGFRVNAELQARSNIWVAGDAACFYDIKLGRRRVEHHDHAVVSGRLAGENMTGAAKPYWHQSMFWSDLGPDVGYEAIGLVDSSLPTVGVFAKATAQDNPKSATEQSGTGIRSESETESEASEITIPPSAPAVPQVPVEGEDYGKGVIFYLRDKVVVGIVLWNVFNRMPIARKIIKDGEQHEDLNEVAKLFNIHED
In test [16] the target is Cytochrome b-c1 complex subunit Rieske, mitochondrial (UniProt Q9CR68).
Chain of Cytochrome b-c1 complex subunit Rieske, mitochondrial (Q9CR68 whole entry, one chain of several): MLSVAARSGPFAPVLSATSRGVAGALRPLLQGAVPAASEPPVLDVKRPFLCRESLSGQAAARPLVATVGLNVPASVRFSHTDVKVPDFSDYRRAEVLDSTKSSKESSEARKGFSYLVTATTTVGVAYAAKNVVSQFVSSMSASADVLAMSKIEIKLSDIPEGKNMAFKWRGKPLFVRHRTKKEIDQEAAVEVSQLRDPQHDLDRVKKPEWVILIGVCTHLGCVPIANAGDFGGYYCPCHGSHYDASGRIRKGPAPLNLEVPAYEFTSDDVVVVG
Test [17] addresses Cytochrome c1, heme protein, mitochondrial (UniProt Q9D0M3).
For test [18], the target named is Mitochondrial fission regulator 1-like (UniProt Q9CWE0).
In test [19] the target is MICOS complex subunit Mic26 (UniProt Q9DCZ4).
Test [20] has as its target Mitochondrial import inner membrane translocase subunit TIM14 (UniProt Q9CQV7).

Chain of NADH dehydrogenase [ubiquinone] 1 beta subcomplex subunit 10 (Q9DCS9 whole entry, one chain of several): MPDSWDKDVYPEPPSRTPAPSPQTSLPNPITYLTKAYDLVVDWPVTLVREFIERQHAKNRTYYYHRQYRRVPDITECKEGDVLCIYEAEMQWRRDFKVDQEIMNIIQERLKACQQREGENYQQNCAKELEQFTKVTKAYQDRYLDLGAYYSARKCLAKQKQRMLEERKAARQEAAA
Chain of Double-stranded RNA-binding protein Staufen homolog 1 (Q9Z108 whole entry): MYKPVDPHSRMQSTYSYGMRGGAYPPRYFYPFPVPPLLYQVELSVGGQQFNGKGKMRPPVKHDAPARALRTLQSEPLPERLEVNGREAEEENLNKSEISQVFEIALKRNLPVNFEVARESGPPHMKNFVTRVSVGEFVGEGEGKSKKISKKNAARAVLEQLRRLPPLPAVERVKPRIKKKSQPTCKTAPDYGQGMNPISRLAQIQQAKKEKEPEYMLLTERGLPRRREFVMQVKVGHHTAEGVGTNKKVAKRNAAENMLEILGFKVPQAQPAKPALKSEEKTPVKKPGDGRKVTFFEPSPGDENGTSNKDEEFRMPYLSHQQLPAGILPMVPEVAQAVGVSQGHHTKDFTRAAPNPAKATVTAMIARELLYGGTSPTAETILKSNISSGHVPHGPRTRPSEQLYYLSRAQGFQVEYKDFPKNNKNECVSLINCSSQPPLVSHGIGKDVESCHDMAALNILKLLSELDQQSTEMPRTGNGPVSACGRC
Chain of 2-oxoglutarate dehydrogenase complex component E1 (Q60597 whole entry, one chain of several): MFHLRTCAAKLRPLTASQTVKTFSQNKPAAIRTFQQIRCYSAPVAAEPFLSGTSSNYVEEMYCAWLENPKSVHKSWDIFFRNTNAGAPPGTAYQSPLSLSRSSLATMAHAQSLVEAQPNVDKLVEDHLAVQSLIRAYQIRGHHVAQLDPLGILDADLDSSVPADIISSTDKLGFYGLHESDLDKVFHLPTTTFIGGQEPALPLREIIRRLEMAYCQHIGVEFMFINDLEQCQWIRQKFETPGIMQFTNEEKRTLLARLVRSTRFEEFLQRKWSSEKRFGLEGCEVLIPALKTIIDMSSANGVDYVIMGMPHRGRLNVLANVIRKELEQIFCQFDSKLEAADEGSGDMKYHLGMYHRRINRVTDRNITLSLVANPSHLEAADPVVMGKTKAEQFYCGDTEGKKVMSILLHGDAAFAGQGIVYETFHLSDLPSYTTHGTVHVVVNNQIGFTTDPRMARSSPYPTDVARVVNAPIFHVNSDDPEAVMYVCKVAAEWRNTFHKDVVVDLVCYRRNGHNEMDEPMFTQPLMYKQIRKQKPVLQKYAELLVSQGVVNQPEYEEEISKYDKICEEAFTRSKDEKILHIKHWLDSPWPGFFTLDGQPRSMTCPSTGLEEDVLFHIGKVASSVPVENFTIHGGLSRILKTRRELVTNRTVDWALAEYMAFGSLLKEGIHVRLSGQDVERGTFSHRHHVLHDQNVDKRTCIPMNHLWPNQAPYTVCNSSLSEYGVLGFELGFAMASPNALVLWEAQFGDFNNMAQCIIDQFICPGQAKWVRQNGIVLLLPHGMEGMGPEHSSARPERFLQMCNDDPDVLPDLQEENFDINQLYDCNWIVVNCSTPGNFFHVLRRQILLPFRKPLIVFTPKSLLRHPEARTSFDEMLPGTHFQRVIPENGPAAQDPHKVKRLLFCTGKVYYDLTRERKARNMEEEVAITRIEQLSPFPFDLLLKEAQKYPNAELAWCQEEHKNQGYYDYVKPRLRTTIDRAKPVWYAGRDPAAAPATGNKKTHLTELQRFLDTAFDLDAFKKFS
Chain of Mitochondrial import inner membrane translocase subunit Tim9 (Q9WV98 whole entry): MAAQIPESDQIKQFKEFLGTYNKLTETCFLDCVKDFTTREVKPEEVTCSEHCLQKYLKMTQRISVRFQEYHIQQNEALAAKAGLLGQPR
Chain of Succinate dehydrogenase [ubiquinone] iron-sulfur subunit, mitochondrial (Q9CQA3 whole entry): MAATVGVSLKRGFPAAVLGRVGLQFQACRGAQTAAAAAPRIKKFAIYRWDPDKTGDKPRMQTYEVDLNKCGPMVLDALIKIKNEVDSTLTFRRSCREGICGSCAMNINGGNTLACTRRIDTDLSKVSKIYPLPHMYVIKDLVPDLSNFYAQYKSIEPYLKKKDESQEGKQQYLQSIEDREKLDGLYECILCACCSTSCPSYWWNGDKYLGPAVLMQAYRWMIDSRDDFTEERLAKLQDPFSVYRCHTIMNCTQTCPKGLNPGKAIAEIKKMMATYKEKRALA
Chain of Mitochondrial import inner membrane translocase subunit TIM14 (Q9CQV7 whole entry): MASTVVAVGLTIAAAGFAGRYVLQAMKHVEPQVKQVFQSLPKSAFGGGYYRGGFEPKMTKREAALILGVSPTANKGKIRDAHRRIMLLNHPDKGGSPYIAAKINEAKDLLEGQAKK
Chain of Cytochrome b-c1 complex subunit 8 (Q9CQ69 whole entry, one chain of several): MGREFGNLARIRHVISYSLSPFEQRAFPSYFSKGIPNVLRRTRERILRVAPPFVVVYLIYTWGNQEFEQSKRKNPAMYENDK

Take “Alpha-ketoglutarate dehydrogenase component 4, Q9CQX8”: the “listed as a hit” value in [1] is reported as “yes”. Turning to “Cytochrome b-c1 complex subunit 6, mitochondrial, P99028”, the “listed as a hit” value in [2] and in test [3] was “yes” each time.

Regarding “Cytochrome c1, heme protein, mitochondrial, Q9D0M3”, in [4], the “listed as a hit” value is given as “yes”. For the substance “Malate dehydrogenase, mitochondrial, P08249”, the “listed as a hit” value in [5], in test [6] and in [7] was “yes” throughout. For the substance “NADH dehydrogenase [ubiquinone] 1 beta subcomplex subunit 11, mitochondrial, O09111”, the “listed as a hit” value in test [8] is given as “yes”. Regarding “NADH dehydrogenase [ubiquinone] 1 beta subcomplex subunit 4, Q9CQC7”, the “listed as a hit” value in test [3] is on record as “yes”.

As for “ATP synthase F(0) complex subunit g, mitochondrial, Q9CPQ8”, in test [9], the “listed as a hit” value is listed as “yes”. As to “NADH dehydrogenase [ubiquinone] 1 beta subcomplex subunit 8, mitochondrial, Q9D6J5”, the “listed as a hit” value in test [3] is reported as “yes”.

Regarding “Acetyl-CoA acetyltransferase, mitochondrial, Q8QZT1”, the “listed as a hit” value in [10] is on record as “yes”. For “Mitochondrial import inner membrane translocase subunit Tim10, P62073”, the “listed as a hit” value in test [11] is “yes”. As for “Stress-70 protein, mitochondrial, P38647”, in test [12], the “listed as a hit” value is given as “yes”.

In the case of “Dihydrolipoyl dehydrogenase, mitochondrial, O08749”, the “listed as a hit” value in test [13] is recorded as “yes”. Consider “NADH dehydrogenase [ubiquinone] iron-sulfur protein 6, mitochondrial, P52503”, for which the “listed as a hit” value in test [14] is on record as “yes”.

Regarding “Cytochrome c oxidase subunit FA4, Q62425”, in [15], the “listed as a hit” value is listed as “yes”.

On to “Succinate dehydrogenase [ubiquinone] flavoprotein subunit, mitochondrial, Q8K2B3”, for which the “listed as a hit” value in [7] is listed as “yes”.

Take “Trifunctional enzyme subunit alpha, mitochondrial, Q8BMS1”: the “listed as a hit” value in [6] is “yes”. For the substance “Cytochrome b-c1 complex subunit 8, Q9CQ69”, the “listed as a hit” value in [16] and in [17] was “yes” each time. For Mitochondrial Rho GTPase 1, Q8BG51, in test [18], the “listed as a hit” value was “yes”. In the case of MICOS complex subunit Mic60, Q8CAQ8, the “listed as a hit” value in test [19] was “yes”. Regarding “Mitochondrial import inner membrane translocase subunit TIM16, Q9CQV1”, the “listed as a hit” value in [20] was “yes”.
